About 2,000 (36%) of roughly 5,500 compounds were called active. Not shown: some 18% with an inconclusive outcome. Rule as the data show it: active = normalized growth mostly below about 0.91 (no sharp cut-off); inconclusive = no clear call, values can overlap the other calls; inactive = mostly above about 0.92. The list shows a part of the results.
Experiment: chemical genetic growth profiling, strain panel (AID 1159580);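 also: tested at 20 µM; growth read once vehicle control cultures reached saturation at 30 °C; 1 = growth at the plate median or of vehicle wells; lower values mean less growth of the strain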
Details: S. cerevisiae deletion strains, growth OD

Measured: normalized growth

O=C(O)CF
inactive: locus YAL013W, strain DEP1, stronger effect = lower value 0.998 | locus YAL021C, strain ccr4, stronger effect = lower value 1.01 | locus YAL026C, strain drs2, stronger effect = lower value 1.02 | locus YAL030W, strain snc1, stronger effect = lower value 1.02 | locus YBL061C, strain skt5, stronger effect = lower value 1.02 | locus YBR009C, strain hhf1, stronger effect = lower value 1.06 | locus YBR021W, strain FUR4, stronger effect = lower value 0.97 | locus YBR023C, strain chs3, stronger effect = lower value 1.03 | locus YBR171W, strain sec66, stronger effect = lower value 1.03 | locus YBR229C, strain ROT2, stronger effect = lower value 0.987 | locus YBR231C, strain swc5, stronger effect = lower value 1.01 | locus YBR279W, strain paf1, stronger effect = lower value 1.03 | locus YCL011C, strain gbp2, stronger effect = lower value 1.03 | locus YCL016C, strain dcc1, stronger effect = lower value 1.04 | locus YCL029C, strain bik1, stronger effect = lower value 0.975 | locus YCL061C, strain MRC1, stronger effect = lower value 1.02 | locus YCL069W, strain vba3, stronger effect = lower value 1.02 | locus YCR088W, strain abp1, stronger effect = lower value 1.02 | locus YDL005C, strain med2, stronger effect = lower value 1.02 | locus YDL035C, strain GPR1, stronger effect = lower value 1 | locus YDL040C, strain nat1, stronger effect = lower value 1.02 | locus YDL074C, strain BRE1, stronger effect = lower value 1.03 | locus YDL101C, strain DUN1, stronger effect = lower value 0.995 | locus YDL134C, strain PPH21, stronger effect = lower value 0.994 | locus YDL185W, strain tfp1, stronger effect = lower value 0.967 | locus YDL192W, strain arf1, stronger effect = lower value 0.98 | locus YDR001C, strain nth1, stronger effect = lower value 1.02 | locus YDR069C, strain doa4, stronger effect = lower value 1 | locus YDR101C, strain arx1, stronger effect = lower value 0.969 | locus YDR137W, strain rgp1, stronger effect = lower value 1.03 | locus YDR150W, strain NUM1, stronger effect = lower value 0.995 | locus YDR159W, strain sac3, stronger effect = lower value 0.997 | locus YDR162C, strain NBP2, stronger effect = lower value 1.03 | locus YDR195W, strain ref2 1 | locus YDR297W, strain sur2, stronger effect = lower value 1.03 | locus YDR318W, strain mcm21, stronger effect = lower value 0.965 | locus YDR334W, strain swr1, stronger effect = lower value 1.03 | locus YDR335W, strain msn5, stronger effect = lower value 1.03 | locus YDR388W, stronger effect = lower value 0.989 | locus YDR392W, strain spt3, stronger effect = lower value 0.981 | locus YDR502C, strain sam2, stronger effect = lower value 0.994 | locus YEL003W, strain gim4, stronger effect = lower value 1.03 | locus YEL037C, strain rad23, stronger effect = lower value 1.03 | locus YEL061C, strain CIN8 (second series), stronger effect = lower value 1.03 | locus YEL061C, strain CIN8, stronger effect = lower value 0.998 | locus YER015W, strain faa2, stronger effect = lower value 1.02 | locus YER016W, strain bim1, stronger effect = lower value 1.01 | locus YER110C, stronger effect = lower value 0.974 | locus YER111C, strain swi4, stronger effect = lower value 1.03 | locus YER155C, strain BEM2 (second series), stronger effect = lower value 1.01 | locus YER155C, strain BEM2, stronger effect = lower value 0.999 | locus YER167W, strain BCK2, stronger effect = lower value 0.985 | locus YFR010W, strain ubp6, stronger effect = lower value 1.03 | locus YGL078C, strain dbp3, stronger effect = lower value 0.99 | locus YGL086W, strain mad1, stronger effect = lower value 0.973 | locus YGL167C, strain pmr1, stronger effect = lower value 1.03 | locus YGL173C, strain kem1, stronger effect = lower value 1.03 | locus YGL227W, strain vid30, stronger effect = lower value 1.02 | locus YGL240W, strain doc1, stronger effect = lower value 1 | locus YGL248W, strain PDE1, stronger effect = lower value 0.992 | locus YGL253W, strain hxk2, stronger effect = lower value 1.01 | locus YGR078C, strain PAC10, stronger effect = lower value 1.03 | locus YGR135W, strain pre9, stronger effect = lower value 1.01 | locus YGR229C, strain SMI1, stronger effect = lower value 1.02 | locus YGR252W, strain gcn5, stronger effect = lower value 0.811 | locus YHR013C, strain ard1, stronger effect = lower value 1.07 | locus YHR027C, strain rpn1, stronger effect = lower value 1.02 | locus YHR030C, strain SLT2, stronger effect = lower value 0.988 | locus YHR079C, strain IRE1 (second series), stronger effect = lower value 0.979 | locus YHR094C, strain hxt1, stronger effect = lower value 0.995 | locus YHR129C, strain ARP1, stronger effect = lower value 0.998 | locus YHR142W, strain chs7, stronger effect = lower value 1.03 | locus YHR200W, strain rpn10, stronger effect = lower value 0.966 | locus YIL066C, strain RNR3, stronger effect = lower value 0.988 | locus YIL073C, strain SPO22, stronger effect = lower value 0.916 | locus YIL125W, strain kgd1, stronger effect = lower value 0.986 | locus YIR030C, strain dcg1, stronger effect = lower value 0.991 | locus YJL092W, strain hpr5, stronger effect = lower value 1.02 | locus YJL095W, strain BCK1 (second series), stronger effect = lower value 1.04 | locus YJL095W, strain BCK1, stronger effect = lower value 1.03 | locus YJL115W, strain asf1, stronger effect = lower value 1.02 | locus YJL129C, strain trk1, stronger effect = lower value 1.05 | locus YJL134W, strain LCB3, stronger effect = lower value 0.986 | locus YJL154C, strain vps35, stronger effect = lower value 1.02 | locus YJL164C, strain tpk1, stronger effect = lower value 1.04 | locus YJL166W, strain qcr8, stronger effect = lower value 1 | locus YJL168C, strain set2, stronger effect = lower value 0.986 | locus YJL187C, strain SWE1 (second series), stronger effect = lower value 1.01 | locus YJL187C, strain SWE1, stronger effect = lower value 1.02

— PubChem BioAssay AID1159580 (chemical genetic matrix, 2015)
